We go through nine molecules from PubChem BioAssay (Tox21).

Inconclusive results are not listed. Calls of active or inactive are those of the source. Unless noted, the call rests on the fitted dose curve; in most records, active means well fitted curve in the direction sought with a large enough effect in the repeat runs; inconclusive means weak or mixed curves; inactive means no such curve, though single readings can be large; an effect the other way counts as inactive or inconclusive.

A short description of assay [1]: qHTS assay to identify aromatase inhibitors - cell viability counter screen (AID 743084).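 Further: cells stimulated with testosterone during compound exposure; nearly all actives have a fitted effect of over 55% in size.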 Further: potency means the concentration at half of the fitted maximal effect. A general note: Quantitative high-throughput screening tests each substance at several concentrations.
In assay [2] the target is Aryl hydrocarbon receptor (Homo sapiens) (UniProt P35869). The assay is described as follows: qHTS assay to identify small molecule that activate the aryl hydrocarbon receptor (AhR) signaling pathway (AID 743085). Further: nearly all actives have a fitted effect of over 15% in size. Further: potency means the concentration at half of the fitted maximal effect.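 On activation: HG2L7.5c1 human HepG2 liver cells with stably integrated DRE-driven firefly reporter; series mostly up to about 70 µM.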 An outline of the steps: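 HepG2 cells stably carrying a 20-DRE firefly luciferase reporter (HG2L7.5c1) treated with compound for 24 hr at 37C. Luciferase read by ONE-Glo luminescence, with CellTiter-Fluor viability read first.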
Sequence of Aryl hydrocarbon receptor (Homo sapiens) (P35869 whole entry, looked up): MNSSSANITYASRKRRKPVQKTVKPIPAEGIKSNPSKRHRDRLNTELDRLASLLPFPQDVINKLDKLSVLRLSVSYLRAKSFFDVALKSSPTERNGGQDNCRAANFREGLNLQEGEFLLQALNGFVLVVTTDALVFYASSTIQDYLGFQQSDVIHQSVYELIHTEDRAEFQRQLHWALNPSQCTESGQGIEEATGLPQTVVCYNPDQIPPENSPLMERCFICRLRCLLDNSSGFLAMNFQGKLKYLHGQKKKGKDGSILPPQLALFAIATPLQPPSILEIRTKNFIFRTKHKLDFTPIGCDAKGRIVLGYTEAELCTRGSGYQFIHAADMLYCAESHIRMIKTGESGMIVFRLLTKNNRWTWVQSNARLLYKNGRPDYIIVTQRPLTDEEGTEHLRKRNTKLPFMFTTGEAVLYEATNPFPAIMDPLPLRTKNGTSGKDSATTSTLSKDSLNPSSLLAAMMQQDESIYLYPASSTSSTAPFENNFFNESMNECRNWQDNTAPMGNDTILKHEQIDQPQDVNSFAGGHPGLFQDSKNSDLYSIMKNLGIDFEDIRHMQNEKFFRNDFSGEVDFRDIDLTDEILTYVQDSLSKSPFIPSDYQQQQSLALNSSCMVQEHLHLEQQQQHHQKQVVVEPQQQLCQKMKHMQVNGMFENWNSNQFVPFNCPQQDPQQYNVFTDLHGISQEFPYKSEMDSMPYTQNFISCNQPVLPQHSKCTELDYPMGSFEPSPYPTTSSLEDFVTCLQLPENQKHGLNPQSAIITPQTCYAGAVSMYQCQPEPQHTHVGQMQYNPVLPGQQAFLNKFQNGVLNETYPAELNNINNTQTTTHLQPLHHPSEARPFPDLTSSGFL

The nature of assay [3]: qHTS assay to identify small molecule that activate the aryl hydrocarbon receptor (AhR) signaling pathway - cell viability counter screen (AID 743086). Further: nearly all actives have a fitted effect of over 45% in size. Further: potency means the concentration at half of the fitted maximal effect. An outline of the steps:
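HepG2-AhR-luc (HG2L7.5c1) cells, 4000/well, were preincubated 5 h at 37C, exposed to compound in qHTS format for 24 hr at 37C, then given CellTiter-Fluor for 30 min; viability was read as fluorescence in the reporter wells.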

Assay [4] concerns the target Peroxisome proliferator-activated receptor gamma (Homo sapiens) (UniProt P37231). The assay is described as follows: qHTS assay to identify small molecule agonists of the peroxisome proliferator-activated receptor gamma (PPARg) signaling pathway (AID 743094; active means well fitted activation curve with a large enough effect in the signal ratio in the repeat runs, not every such curve was filed as active; the % refers to the signal ratio). An outline of the steps:
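Stably transfected HEK293H cells (GeneBLAzer PPARg UAS-bla) were incubated with test substances for 17 h at 37C after a 5 h pre-incubation; beta-lactamase activity was then detected by FRET substrate fluorescence.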

For assay [5] the target is unchanged. The assay is described as follows: qHTS assay to identify small molecule antagonists of the peroxisome proliferator-activated receptor gamma (PPARg) signaling pathway (AID 743191; calls by dose curve; further: series mostly up to about 63 µM; nearly all actives have a fitted effect of over 30% in size). An outline of the steps: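 GeneBLAzer PPARg UAS-bla HEK293H cells carrying a UAS-driven beta-lactamase reporter were plated at 3000 cells/well, preincubated 5 h at 37C, then given compound for 17 h at 37C; LiveBLAzer B/G FRET substrate was read after 1 h at room temperature.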

Assay [6] is described as follows: qHTS assay for small molecule agonists of the antioxidant response element (ARE) signaling pathway (AID 743202; active means well fitted activation curve with a large enough effect in the signal ratio in the repeat runs, not every such curve was filed as active; the % refers to the signal ratio). The method in brief: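 Read-out: LiveBLAzer B/G FRET substrate fluorescence after 2 h at room temperature, following 16 h compound treatment at 37 C of HepG2 cells carrying an ARE-driven beta-lactamase reporter.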
A short description of assay [7]: qHTS assay for small molecule agonists of the antioxidant response element (ARE) signaling pathway - cell viability counter screen (AID 743203; calls by dose curve; further: nearly all actives have a fitted effect of over 55% in size). The method in brief:
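Cells (ARE-bla HepG2, 2,000/well) receive DMSO-dissolved compounds after a 5 hrs rest. Plates incubate 16 hrs at 37C/5% CO2. CellTiter-Glo luminescence is then recorded after 30 min at room temperature.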

The nature of assay [8]: qHTS assay for small molecule activators of the heat shock response signaling pathway - cell viability counter screen (AID 743209). Further: nearly all actives have a fitted effect of over 50% in size. The method in brief:
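Quantitative HTS format, Tox21 10K library. HeLa cells carrying an HSE-driven beta-lactamase reporter were treated 5 h at 37 C, then assessed for viability by CellTiter-Glo luminescence.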

Assay [9] in a line: qHTS assay for small molecule activators of the heat shock response signaling pathway (AID 743210; active means well fitted activation curve with a large enough effect in the signal ratio in the repeat runs, with a control signal flat, not every such curve was filed as active; the % refers to the signal ratio; further: series mostly up to about 63 µM). The method in brief:
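HSE-bla HeLa cells (beta-lactamase reporter under heat shock response elements) were exposed to compounds for 5 h at 37 C, then loaded with LiveBLAzer B/G FRET substrate for 2.5 h at room temperature before fluorescence reading.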

Assay [10] deals with Peroxisome proliferator-activated receptor delta (Homo sapiens) (UniProt Q03181). Kind of assay: qHTS assay to identify small molecule agonists of the peroxisome proliferator-activated receptor delta (PPARd) signaling pathway (AID 743212; calls by dose curve). An outline of the steps:
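GeneBLAzer PPARd UAS-bla HEK293H cells (beta-lactamase reporter under UAS control), plated and rested 5 h at 37 C, then exposed to compounds in DMSO at 37 C; LiveBLAzer B/G FRET substrate added, 2 h room temperature, fluorescence read.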

Assay [11] has the same target. Kind of assay: qHTS assay to identify small molecule antagonists of the peroxisome proliferator-activated receptor delta (PPARd) signaling pathway (AID 743215; active means well fitted inhibition curve with a large enough effect in the signal ratio in the repeat runs, not every such curve was filed as active; the % refers to the signal ratio;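 further: cells stimulated with agonist L165041 at 300 nM final during compound exposure; series mostly up to about 62 µM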). An outline of the steps: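 Antagonist-mode beta-lactamase reporter screen: HEK293H cells with UAS-bla under PPARd control, stimulated by 300 nM L165041 (final) alongside test compound for 17 h at 37 C, then FRET fluorescence after 2 h substrate incubation.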

Assay [12] can be described thus: qHTS assay to identify small molecule agonists of the farnesoid-X-receptor (FXR) signaling pathway - cell viability counter screen (AID 743218). Further: nearly all actives have a fitted effect of over 45% in size. Further: potency means the concentration at half of the fitted maximal effect. The method in brief:
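In GeneBLAzer FXR-UAS-bla HEK 293T cells, compounds act for 16 h at 37 C. Cell viability is then scored in the reporter wells by CellTiter-Glo, 30 min at RT, luminescence.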

Assay [13] has as its target Bile acid receptor (Homo sapiens) (UniProt Q96RI1). The assay is described as follows: qHTS assay to identify small molecule agonists of the farnesoid-X-receptor (FXR) signaling pathway (AID 743220; active means well fitted activation curve with a large enough effect in the signal ratio in the repeat runs, not every such curve was filed as active; the % refers to the signal ratio). An outline of the steps: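 Beta-lactamase reporter under UAS control in GeneBLAzer FXR HEK 293T cells (5000/well) measured with LiveBLAzer FRET substrate after 2 h at room temperature. Compound exposure lasted 16 h at 37C.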

Assay [14] can be described thus: qHTS assay to identify small molecule antagonists of the farnesoid-X-receptor (FXR) signaling pathway - cell viability counter screen (AID 743221; active means well fitted cell-killing curve with a large enough effect in the repeat runs, not every such curve was filed as active; further: nearly all actives have a fitted effect of over 50% in size; further: potency means the concentration at half of the fitted maximal effect). The method in brief:
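GeneBLAzer FXR-UAS-bla HEK 293T cells, compound plus chenodeoxycholic acid (50 uM final), 16 h at 37 C. CellTiter-Glo added to the same wells after the beta-lactamase read; luminescence read after 30 min at room temperature as viability.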

Assay [15] is described as follows: qHTS assay to identify small molecule antagonists of the peroxisome proliferator-activated receptor gamma (PPARg) signaling pathway - cell viability counter screen (AID 743194). Further: nearly all actives have a fitted effect of over 55% in size. An outline of the steps:
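PPARg-UAS-bla HEK293H cells were plated, rested 5 h at 37 C, then treated with compounds plus rosiglitazone (50 nM final) for 17 h at 37 C; viability was then read by CellTiter-Glo luminescence after 30 min at room temperature.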

The nature of assay [16]: qHTS assay to identify small molecule agonists of the peroxisome proliferator-activated receptor delta (PPARd) signaling pathway - cell viability counter screen (AID 743211). Further: nearly all actives have a fitted effect of over 55% in size. The method in brief: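 PPARd-bla HEK293H cells (3000/well) were pre-incubated 5 h at 37 C, then exposed to compound for 17 h at 37 C. After 2 h with LiveBLAzer substrate, CellTiter-Glo was added to the same wells; luminescence read after 30 min at room temperature.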

Assay [17] concerns the target Vitamin D3 receptor (Homo sapiens) (UniProt P11473). The assay is described as follows: qHTS assay to identify small molecule agonists of the vitamin D receptor (VDR) signaling pathway (AID 743222; calls by dose curve). The method in brief:
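Agonist activity measured in VDR-bla reporter cells. Exposure 16 h, 37C, 5% CO2; detection by B/G FRET substrate, 2 h RT.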

Assay [18] shares this target. The assay is described as follows: qHTS assay to identify small molecule antagonists of the vitamin D receptor (VDR) signaling pathway (AID 743223; active means well fitted inhibition curve with a large enough effect in the signal ratio in the repeat runs, not every such curve was filed as active; the % refers to the signal ratio). The method in brief: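 VDR-bla cells were treated with compound plus 3 nM final 1alpha,25-dihydroxyvitamin D3 for 16 h at 37C. Beta-lactamase reporter read by B/G FRET substrate fluorescence after 2 h at room temperature. qHTS format.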

A short description of assay [19]: qHTS assay to identify small molecule antagonists of the peroxisome proliferator-activated receptor delta (PPARd) signaling pathway - cell viability counter screen (AID 743213). Further: nearly all actives have a fitted effect of over 50% in size. An outline of the steps:
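In this counter screen, HEK293H cells carrying a UAS-beta-lactamase reporter are co-treated with test compounds and 300 nM L165041 (final) for 17 h at 37 C; cell viability is quantified by CellTiter-Glo luminescence.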

Assay [20] concerns the target Bile acid receptor (Homo sapiens) (UniProt Q96RI1). Kind of assay: qHTS assay to identify small molecule antagonists of the farnesoid-X-receptor (FXR) signaling pathway (AID 743217; active means well fitted inhibition curve with a large enough effect in the signal ratio in the repeat runs, not every such curve was filed as active; the % refers to the signal ratio). The method in brief: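 Beta-lactamase reporter under UAS control in HEK 293T cells; compound exposure 16 h at 37 °C in the presence of chenodeoxycholic acid (50 uM final); signal from B/G FRET substrate after 2 h at room temperature.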

Sequence of Peroxisome proliferator-activated receptor delta (Homo sapiens) (Q03181 whole entry, looked up): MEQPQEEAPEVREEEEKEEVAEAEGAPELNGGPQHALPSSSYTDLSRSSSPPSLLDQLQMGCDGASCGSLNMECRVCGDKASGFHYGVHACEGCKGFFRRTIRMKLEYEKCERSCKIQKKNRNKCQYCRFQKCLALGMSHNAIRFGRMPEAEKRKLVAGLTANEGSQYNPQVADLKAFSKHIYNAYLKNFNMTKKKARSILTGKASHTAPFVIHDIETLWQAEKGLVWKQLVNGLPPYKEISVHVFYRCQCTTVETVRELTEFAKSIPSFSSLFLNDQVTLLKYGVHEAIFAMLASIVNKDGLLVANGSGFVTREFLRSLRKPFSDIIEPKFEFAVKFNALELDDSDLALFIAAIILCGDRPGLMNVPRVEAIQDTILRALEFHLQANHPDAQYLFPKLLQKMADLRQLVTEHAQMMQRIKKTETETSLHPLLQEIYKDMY
Sequence of Bile acid receptor (Homo sapiens) (Q96RI1 whole entry, looked up): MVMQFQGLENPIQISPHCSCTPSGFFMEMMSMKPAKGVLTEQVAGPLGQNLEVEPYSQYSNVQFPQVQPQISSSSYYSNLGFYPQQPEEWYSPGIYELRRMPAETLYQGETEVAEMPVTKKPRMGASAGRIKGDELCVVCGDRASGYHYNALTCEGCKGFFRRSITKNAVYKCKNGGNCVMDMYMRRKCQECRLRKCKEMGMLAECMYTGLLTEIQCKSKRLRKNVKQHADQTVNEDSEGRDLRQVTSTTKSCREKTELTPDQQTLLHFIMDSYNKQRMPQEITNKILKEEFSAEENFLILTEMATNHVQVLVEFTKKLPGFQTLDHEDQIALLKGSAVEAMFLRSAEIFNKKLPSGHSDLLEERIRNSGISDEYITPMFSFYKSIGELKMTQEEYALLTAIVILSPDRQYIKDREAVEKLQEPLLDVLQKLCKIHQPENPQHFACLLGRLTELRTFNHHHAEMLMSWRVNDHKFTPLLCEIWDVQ
Sequence of Vitamin D3 receptor (Homo sapiens) (P11473 whole entry, looked up): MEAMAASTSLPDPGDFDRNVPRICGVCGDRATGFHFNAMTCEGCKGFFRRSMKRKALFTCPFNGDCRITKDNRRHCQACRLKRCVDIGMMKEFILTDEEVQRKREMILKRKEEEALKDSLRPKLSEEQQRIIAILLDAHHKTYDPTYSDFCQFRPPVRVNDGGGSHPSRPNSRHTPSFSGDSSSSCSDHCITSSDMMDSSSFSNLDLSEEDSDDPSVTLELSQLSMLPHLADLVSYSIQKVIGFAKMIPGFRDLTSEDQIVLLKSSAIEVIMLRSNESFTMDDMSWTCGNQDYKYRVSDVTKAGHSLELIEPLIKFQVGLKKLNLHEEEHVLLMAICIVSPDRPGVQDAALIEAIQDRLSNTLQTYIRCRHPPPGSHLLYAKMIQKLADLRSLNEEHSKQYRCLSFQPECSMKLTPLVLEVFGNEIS
Sequence of Peroxisome proliferator-activated receptor gamma (Homo sapiens) (P37231 whole entry, looked up): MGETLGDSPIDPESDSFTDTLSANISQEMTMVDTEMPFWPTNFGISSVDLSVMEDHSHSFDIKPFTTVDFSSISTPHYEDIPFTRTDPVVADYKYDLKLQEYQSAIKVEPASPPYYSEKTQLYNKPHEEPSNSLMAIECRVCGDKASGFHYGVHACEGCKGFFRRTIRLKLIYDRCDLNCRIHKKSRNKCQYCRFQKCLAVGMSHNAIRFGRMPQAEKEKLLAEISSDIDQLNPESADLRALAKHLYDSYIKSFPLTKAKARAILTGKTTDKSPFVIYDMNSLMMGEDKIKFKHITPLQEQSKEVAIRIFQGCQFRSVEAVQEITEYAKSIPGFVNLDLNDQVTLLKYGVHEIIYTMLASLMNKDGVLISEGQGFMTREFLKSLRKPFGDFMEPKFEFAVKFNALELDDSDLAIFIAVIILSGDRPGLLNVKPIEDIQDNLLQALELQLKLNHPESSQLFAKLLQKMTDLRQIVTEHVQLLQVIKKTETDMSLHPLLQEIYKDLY

For the molecule `COC(=O)c1ccccc1C`, the Potency entry in [1], in assay [2], in [3], in assay [4], in [5] and in assay [6] was “inactive” each time. The Potency entry in assay [7], in assay [8], in assay [9], in assay [10], in assay [11] and in [12] was “inactive” throughout. Further, the Potency result in assay [13] and in assay [14] was “inactive” throughout.
As for `CC(C)CCCCCOC(=O)CCS`, the Potency entry in assay [1], in assay [2], in [3], in [4], in assay [5] and in assay [15] was “inactive” in each case. The Potency entry in [8], in assay [16], in assay [10], in assay [11], in [12] and in assay [14] was “inactive” each time. The Potency entry in assay [17] and in [18] was “inactive” in each case.
As for `O=S(=O)(O)c1ccc(N=Nc2c(O)ccc3ccccc23)cc1`, the Potency in assay [1] was 17.2 µM (active); in [2] it was 27.3 µM (active); in assay [3], 24.3 µM (active); in assay [12], 38.9 µM (active); in assay [14], 38.9 µM (active). Moreover, the Potency entry in [4], in assay [5], in assay [15], in assay [9], in [16] and in assay [10] was “inactive” in each case. The Potency result in assay [11], in assay [17] and in [18] was “inactive” each time.
On to `CCCC1CCC(=O)CC1`, for which the Potency entry in assay [1], in [2], in assay [3], in assay [4], in assay [5] and in assay [6] was “inactive” each time. The Potency entry in assay [7], in assay [8], in assay [9], in [12] and in assay [14] was “inactive” each time.
As for `CC[N+](CC)(CC)CCOC(=O)C(C1CCCC1)C1CCCC1`, the Potency entry in assay [1], in [2], in [3], in [4], in assay [5] and in assay [7] was “inactive” each time. Also, the Potency entry in [9], in assay [16], in assay [10], in assay [19], in assay [11] and in [12] was “inactive” in each case. Also, the Potency entry in [14], in [17] and in [18] was “inactive” throughout.
For `O=C1CCc2cc(OCCCCc3nnnn3C3CCCCC3)ccc2N1`, the Potency entry in [1], in assay [2], in [3], in assay [4], in assay [5] and in assay [15] was “inactive” each time. In addition, the Potency entry in assay [7], in [9], in assay [19], in assay [11], in [20] and in [12] was “inactive” throughout. The Potency result in [13], in assay [14] and in assay [18] was “inactive” in each case.
For the molecule `Cl[Si](Cl)(c1ccccc1)c1ccccc1`, the Potency result in assay [1], in assay [2], in assay [3], in assay [4], in assay [15] and in assay [6] was “inactive” each time. Besides, the Potency entry in [7], in [8], in assay [10], in assay [20], in assay [12] and in assay [13] was “inactive” in each case. Besides, the Potency result in assay [14], in assay [17] and in assay [18] was “inactive” in each case.
As to `COC(C)=O`, the Potency entry in assay [1], in [2], in [3], in assay [4], in assay [15] and in [6] was “inactive” throughout. The Potency result in assay [7], in assay [8], in assay [9], in assay [16], in assay [10] and in assay [19] was “inactive” in each case. Further, the Potency entry in [11], in assay [12], in assay [13] and in assay [14] was “inactive” each time.
With `CC1(C)CCC[C@]2(C)[C@H]3CCO[C@]3(C)CC[C@@H]12`, the Potency entry in assay [1], in assay [2], in [3], in assay [4], in assay [15] and in [6] was “inactive” in each case. Further, the Potency result in assay [7], in [8], in assay [9], in [16], in assay [10] and in assay [11] was “inactive” each time. Further, the Potency entry in assay [12], in [14], in [17] and in assay [18] was “inactive” in each case.
